Results taken from PubChem BioAssay.

Assay: HepG2 liver cancer cell viability effects, profiling panel, resazurin fluorescence, 24 h, PK04 Diversity Set (AID 1172); further: test concentration not given here
Conditions: higher = more signal

First: COCCOC(=O)N1C(=O)[C@@]2(c3cc(C#CCC(C(=O)OC)C(=O)OC)ccc31)[C@H](C(N)=O)[C@H]1C(=O)O[C@H](c3ccccc3)[C@H](c3ccccc3)N1[C@@H]2c1ccccc1OCCO
Second: C=CCNC(=O)[C@H]1[C@@H]2C(=O)O[C@@H](c3ccccc3)[C@@H](c3ccccc3)N2[C@@H](c2ccc(OCCO)cc2)[C@]12C(=O)N(C(=O)OCCOC)c1ccc(C#CCC(C(=O)OC)C(=O)OC)cc12
The z-score of the first is higher: -0.0131 for the first, -0.181 for the second.

First: C=C(COC)/C(=C/C[C@@H](OC(C)=O)c1cccc(OCCO)c1)c1cnc2ccccc2c1
Second: C=C(COC)C(=O)CC[C@@H](OC(=O)c1ccccc1-c1ccccc1C(=O)O)c1ccccc1OCCO
The z-score of the first is lower: -0.469 for the first, 0.078 for the second.

First: CC(C)[Si](C#Cc1ccccc1)(O[C@H](c1ccccc1)c1cn(Cc2ccccc2)nn1)C(C)C
Second: Cc1ccc(S[C@]2(C(=O)NC(C)C)CC(=O)N(Cc3ccccc3)[C@@H]2c2ccc(CO)cc2I)cc1
The z-score of the first is higher: -0.001 for the first, -0.885 for the second.

Compared with `C[C@]1(C(=O)O)c2ccccc2C(=O)N(Cc2cc(C(F)(F)F)cc(C(F)(F)F)c2)[C@H]1c1ccc(CO)cc1`, `O=C1c2ccccc2[C@](Cc2ccccc2I)(C(=O)NCCN2CCOCC2)[C@H](c2ccc(CO)cc2)N1Cc1ccccc1C(F)(F)F` is lower in z-score: 0.341 for the first, -0.936 for the second.

Compared with `[N-]=[N+]=NCc1ccccc1[C@H]1OC(c2ccc(OCCCO)cc2)=N[C@@]1(CCS(=O)(=O)c1ccccc1)C(=O)NCCN1CCOCC1`, `CC(C)(C)OC(=O)CC[C@@]1(C(=O)N2CCOCC2)N=C(c2ccc(OCCCO)cc2)O[C@@H]1c1ccccc1CN=[N+]=[N-]` is lower in z-score: -0.152 for the first, -0.538 for the second.

Going from `C=CC[C@@]1(C(=O)NCCCOC)N=C(c2ccc(OCCCO)cc2)O[C@@H]1c1ccccc1CN=[N+]=[N-]` to `CCOC(=O)C[C@H]1[C@H](OC(=O)c2ccc(-c3ccccc3)cc2)[C@@H](NC(=O)c2ccc(-c3ccccc3)cc2)c2cc(OCCCO)ccc2N1C(=O)c1ccccc1`, the z-score falls from 0.891 to -0.697.

Going from `CC(=O)NCCCC[C@@H]1NC(=O)[C@H]2C[C@@H](C(=O)O)[C@@H](c3cccc(OCCO)c3)N2C1=O` to `CC(=O)NCCCC[C@@H]1NC(=O)[C@H]2C[C@@H](C(=O)NCCCCCN)[C@@H](c3ccc(O)cc3)N2C1=O`, the z-score rises from -0.7 to -0.508.

First: C=CCNC(=O)[C@H]1[C@@H]2C(=O)O[C@@H](c3ccccc3)[C@@H](c3ccccc3)N2[C@@H](c2ccc(O)cc2)[C@]12C(=O)Nc1ccccc12
Second: C=CCNC(=O)[C@H]1[C@@H]2C(=O)O[C@@H](c3ccccc3)[C@@H](c3ccccc3)N2[C@@H](c2ccc(O)cc2)[C@]12C(=O)N(C(=O)OCCOC)c1ccc(C#Cc3ccc(OC)cc3)cc12
The z-score of the first is higher: 0.715 for the first, 0.267 for the second.

Compared with `COC(=O)c1ccc(OC)c(/C=C\CC(OC(=O)c2ccncc2)c2ccccc2)c1` (stereo not given), `C=C(C)C1CN([C@H](CO)c2ccccc2)C(=O)/C1=C\c1ccccc1` (stereo not given in full) is lower in z-score: 0.887 for the first, -0.607 for the second.

First: COc1ccc([Si](C)(C)[C@H]2[C@H](CC(=O)N(CCO)Cc3ccccc3)O[C@@]3(C(=O)N(Cc4ccc(N5C(=O)c6cccc7cccc5c67)cc4)c4ccccc43)[C@@H]2C)cc1
Second: C=CCOC(=O)[C@H]1[C@@H]2C(=O)O[C@@H](c3ccccc3)[C@@H](c3ccccc3)N2[C@@H](c2ccc(OCCOC(=O)[C@H]3C[C@H]4C(=O)NCC(=O)N4[C@H]3c3cccc(OCCO)c3)cc2)[C@]12C(=O)Nc1ccc(I)cc12
The z-score of the first is lower: -1.14 for the first, -0.199 for the second.

Compared with `C[N+](C)(C)CCCC[C@@H]1NC(=O)[C@H]2C[C@@H](C(=O)NCCCCCN)[C@@H](c3ccc(O)cc3)N2C1=O`, `COC(=O)C1=CC(CCCO)=CC(c2ccc(CN3CCCC3)cc2)N(C)C=C1C(=O)OC` (stereo not given) is higher in z-score: 0.372 for the first, 0.407 for the second.

First: CCCC1(C(=O)OC)C=C2C(=C(C(C)C)C(=O)C2C)CN1 (stereo not given)
Second: CCCC[C@@H](O)C1=C(C)Cn2c(=O)n(-c3ccccc3)c(=O)n2[C@H]1CO
The z-score of the first is lower: -0.964 for the first, -0.256 for the second.

Going from `CS(=O)(=O)CCOC(=O)C1=CC(CCCO)=CC(C2CC2)N(Cc2sc3ccccc3c2Cl)C=C1C(=O)OCCS(C)(=O)=O` (stereo not given) to `COC(=O)C1=CC(c2ccc(CO)cc2)=CC(C2CC2)N(Cc2cc3c(cc2Br)OCO3)C=C1C(=O)OC` (stereo not given), the z-score falls from -0.0631 to -0.0995.

Compared with `CN1C(=O)C2C=CC(C(O)c3ccc(I)cc3)N(N(c3ccccc3)c3ccccc3)C2C1=O` (stereo not given), `COc1ccc(C(O)C2C=CC3C(=O)N(c4ccccc4)C(=O)C3N2Nc2ccccc2F)c2ccccc12` (stereo not given) is lower in z-score: -0.476 for the first, -1.83 for the second.

Compared with `CC(C)(C)OC(=O)N1[C@@H](C=C(Br)Br)COC1(C)C`, `CCCN1C(=O)[C@@]2(c3ccc([N+](=O)[O-])cc3)CC(=O)N(C3CCCCC3)[C@@H]2c2ccc(CO)cc21` is lower in z-score: 0.373 for the first, -0.225 for the second.

First: CN1C(=O)C2C=CC(C(O)COCc3ccccc3)N(Nc3ccc([N+](=O)[O-])cc3[N+](=O)[O-])C2C1=O (stereo not given)
Second: CC(C)c1ccc(NN2C(C(O)C3CCCCC3)C=CC3C(=O)N(c4ccccc4)C(=O)C32)cc1 (stereo not given)
The z-score of the first is lower: -0.473 for the first, -0.454 for the second.

Compared with `C=CC[C@H](O)c1ccc(O)c(F)c1`, `COC(=O)C(CC#Cc1ccc2c(c1)[C@]1(C(=O)N2)[C@H](C(=O)N2CCCCCCC2)[C@H]2C(=O)O[C@H](c3ccccc3)[C@H](c3ccccc3)N2[C@@H]1c1ccc(OCCO)cc1)C(=O)OC` is higher in z-score: -0.632 for the first, 0.883 for the second.

`C[C@H]1C2[C@H](Cc3ccccc3)NC(=O)[C@]23C(=O)N[C@@H](Cc2ccccc2)C(=O)N2CCC[C@H]2C(=O)NC/C=C/CC/C=C/C3[C@@H]2O[C@]12C` (stereo not given in full) gave a z-score of -0.661.
